Source: PubChem BioAssay (several laboratories)
This is a sample that favours compounds with a hit; in the whole collection about 1.6% have one here.
Pemphigus Ab inh = inhibitors of pemphigus antibody binding to human desmoglein-3; P32926; DSG3-coupled beads, scFv-anti-DSG3-GFP binding, flow cytometry; stronger effect = lower value; binding (percent of control), % at 10 µM; 310,000 tested, 0.48% active; AID 588358;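 active means binding more than 3 SD below its plate's average and above zero; inconclusive means below that plate limit but binding exactly zero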;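 further: hits lower antibody fragment binding to DSG3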
VLA-4 inh = inhibition in a human VLA-4 binding assay; P13612; VLA-4 expressing cells, ligand binding flow cytometry; inhibition, % (about 7 µM as worked out from the volumes in the protocol); 330,000 tested, 0.2% active; AID 2557; in the data active means inhibition above about 50%
Target sequence (P13612 whole entry, looked up): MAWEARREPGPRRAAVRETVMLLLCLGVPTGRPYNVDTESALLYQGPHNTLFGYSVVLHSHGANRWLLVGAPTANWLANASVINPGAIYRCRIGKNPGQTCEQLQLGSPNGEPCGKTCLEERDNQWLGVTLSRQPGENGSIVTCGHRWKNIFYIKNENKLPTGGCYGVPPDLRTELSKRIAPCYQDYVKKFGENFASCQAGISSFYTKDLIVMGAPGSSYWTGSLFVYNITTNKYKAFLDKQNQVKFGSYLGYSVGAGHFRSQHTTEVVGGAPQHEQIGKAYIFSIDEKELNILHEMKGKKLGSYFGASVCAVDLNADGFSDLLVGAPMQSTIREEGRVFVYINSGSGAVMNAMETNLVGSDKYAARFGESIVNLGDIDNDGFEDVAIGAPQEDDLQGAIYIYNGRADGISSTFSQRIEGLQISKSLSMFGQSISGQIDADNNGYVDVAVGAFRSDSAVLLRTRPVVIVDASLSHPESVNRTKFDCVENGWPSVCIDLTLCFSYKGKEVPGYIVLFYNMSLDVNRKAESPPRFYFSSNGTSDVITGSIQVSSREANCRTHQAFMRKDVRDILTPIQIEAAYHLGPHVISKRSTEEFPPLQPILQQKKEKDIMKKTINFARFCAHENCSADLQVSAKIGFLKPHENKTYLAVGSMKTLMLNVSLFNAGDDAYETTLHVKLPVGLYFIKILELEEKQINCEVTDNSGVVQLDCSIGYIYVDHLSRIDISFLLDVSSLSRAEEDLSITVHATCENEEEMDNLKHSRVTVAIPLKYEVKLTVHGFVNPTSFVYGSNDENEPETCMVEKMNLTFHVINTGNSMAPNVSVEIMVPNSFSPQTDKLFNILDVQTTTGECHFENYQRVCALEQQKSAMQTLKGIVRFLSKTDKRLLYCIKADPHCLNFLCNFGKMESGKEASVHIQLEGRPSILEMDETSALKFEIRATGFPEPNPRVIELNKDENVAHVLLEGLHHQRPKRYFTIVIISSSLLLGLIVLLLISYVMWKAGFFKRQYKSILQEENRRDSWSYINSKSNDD
GASC-1 inh = human JMJD2C demethylase inhibition; 330,000 tested, 0.069% active; AID 2099; GST-JMJD2C(1-420) H3K9me3 demethylation, DELFIA europium; inhibition, % at 2.35 µM;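 active means more than half of a compound's replicate wells show inhibition beyond 50%, single wells judged on their own value; inconclusive means some, but no more than half, of replicates pass 50% inhibition; inactive means no replicate passes 50% inhibition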;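 further: signal counts dimethyl H3K9 product captured on neutravidin plate; 0% = median of DMSO wells and 100% = 0.3 times that DMSO median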
GRK2 inh = blocks RNA aptamer binding to human GRK2. inhibition of aptamer binding, % at 10 µM. 330,000 tested, 0.59% active. bead flow cytometry, FAM-aptamer displacement from GRK2. P25098;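 active means inhibition of aptamer binding above 40%, roughly 3 SD of noise, on plates passing a quality check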;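 further: median bead fluorescence of bound FAM aptamer so fluorescent compounds give negative values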
PREPL inh = inhibits the human prolyl oligopeptidase-like enzyme; 320,000 tested, 0.68% active; recombinant PREPL, fluorescence polarization activity-based probe; AID 2751; inhibition, % at 5.96 µM; Q4J6C6; in the data active means inhibition above about 43%;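 further: 0% = enzyme with DMSO and 100% = wells lacking enzyme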
An asterisk follows results filed as active; i = inactive; ? = inconclusive; · = not tested or not shown.

SMILES	Pemphigus Ab inh	VLA-4 inh	GASC-1 inh	GRK2 inh	PREPL inh
CNC(=S)N1CCN(CCNC2=CC(=O)CC(C)(C)C2)CC1	99	-3	3	3	-1
O=C(COC(=O)c1cc([N+](=O)[O-])ccc1N1CCOCC1)c1ccccc1Cl	94	6	4	57*	18
O=C(c1ccccc1F)N1CCN(c2ccc([N+](=O)[O-])c(NCC3CCCO3)c2)CC1 (stereo not drawn)	86	8	-10	4	6
CCOC(=O)c1c(NC(=S)NC(C)=O)sc(C)c1C	71*	-12	4	1	20
O=C(O)CC(C(=O)O)N1C(=O)/C(=C/C=C/c2ccco2)SC1=S (stereo not drawn)	77	0	17	100*	-4
CCCN(C(=O)c1cccs1)c1nnc(-c2ccncc2)s1	78*	14	1	0	-1
Cc1nn(CC(=O)NC2(C#N)CCCCC2)c(C)c1[N+](=O)[O-]	103	7	2	0	-3
O=C(Nc1nccs1)c1ccc(N2C(=O)[C@@H]3[C@H](C2=O)[C@H]2C=C[C@@H]3C2)cc1	69*	-2	-5	3	-3
Cc1nn(-c2ccccc2)c2[nH]c(=O)c(CNc3ccc(N4CCOCC4)cc3)cc12	76*	-14	2	0	23
CCOc1ccccc1C1C2C(=O)N(c3ccccc3)C(=O)C2ON1c1ccccc1 (stereo not drawn)	103	-2	0	94*	8
Clc1ccc(SCc2cc(Cl)nc(-c3ccccc3)n2)cc1	118	0	9	0	-2
Cc1cc(C)n(/N=C/c2ccccc2)c(=O)c1C#N	100	18	-7	1	1
O=C(O)/C=C\C(=O)Nc1ccc(N2CCN(c3cccc(Cl)c3)CC2)cc1	96	16	-2	0	28
Cc1nc2sccn2c(=O)c1S(=O)(=O)NCCc1ccc(Cl)cc1	-7.6*	3	10	1	-4
CC(=O)c1c(C)[nH]c(C(=O)NCc2ccc(Cl)cc2)c1C	87*	·	·	·	·
CCOc1ccc(N2CC(=O)SC2=S)cc1	103	10	1	2	-10
CC(OC(=O)c1ccc(F)c(S(=O)(=O)N2CCOCC2)c1)C(=O)NC1CCCC1 (stereo not drawn)	105	·	·	·	·
COc1ccc(NC(=S)NCc2ccc(S(N)(=O)=O)cc2)cc1OC	95	12	56*	0	1
c1cc2c3c(cccc3c1)NC1(CCCCCC1)N2	·	-5	-23	2	52*
CCC(CC)C(=O)N(c1ccc(F)cc1)C1C=CS(=O)(=O)C1 (stereo not drawn)	83*	31	5	1	7
O=C(CSc1nc2ccccc2[nH]1)NCc1ccc2c(c1)OCO2	98	0	14	1	6
Cc1oc(-c2ccc(Cl)cc2)nc1CS(=O)CC(=O)NC1CCCCC1 (stereo not drawn)	121	7	-5	0	6
O=C(NCCCN1CCCC1=O)c1sc2ccccc2c1Cl	101	2	-3	0	8
CC(=O)Oc1ccc(C23c4ccccc4C2(OC(C)=O)c2cc(OC(C)=O)ccc23)cc1 (stereo not drawn)	92	·	·	·	·
CCn1cc(/C=C(\NC(=O)c2ccccc2F)C(=O)N2CCN(C)CC2)c2ccccc21	98	·	·	·	·
SMILES	Pemphigus Ab inh	VLA-4 inh	GASC-1 inh	GRK2 inh	PREPL inh
CC(C)(C)OC(=O)C(C)(C)Sc1nnc(N)s1	·	22	0	1	12
Cc1ccc(NC(=O)Cn2c(=O)c3cccn3c3ccccc32)c(Cl)c1	32*	23	4	0	-23
COc1ccc(-n2c(SCC(=O)Nc3nccs3)nnc2-c2ccc(Cl)cc2)cc1	-1.0*	·	·	·	·
COc1ccc(CN2C=C3C(=O)C(C)(OC(=O)CCc4ccccc4)C(=O)C=C3C=C2c2ccc(C#N)cc2)cc1 (stereo not drawn)	107	-3	-1	3	33
CCCCNC(=O)C1CCN(S(=O)(=O)N2CCCCCC2)CC1	118	-13	-1	0	-1
COc1ccc(NC(=O)c2ccc3c(c2)S(=O)(=O)c2ccccc2C3=O)cc1	83*	14	2	1	6
CC(=O)Nc1ccc(N2C(=O)CC(N3CCSCC3)C2=O)cc1 (stereo not drawn)	89	-7	4	0	17
COc1ccccc1C(=O)N/N=C(\C)c1ccc(NC(=O)C2CC2)cc1	2.4*	-6	-1	0	5
CC(C)CC(=O)NC(=S)NCCc1ccccc1	104	0	28	1	3
CC(=O)OCC(=O)C1(O)CCC2C3CCC4=CC(=O)CCC4(C)C3C(O)CC21C (stereo not drawn)	95	·	·	·	·
Cc1c2cc(O)c(=O)cc-2oc2cc(O)c(O)cc12	i	-50	-7	27	60*
CC(C)n1c(/N=C/c2ccccc2O)nc2ccccc21	110	15	7	1	0
Cc1cc(=O)oc2c3c(cc(OCC(=O)N[C@@H](C)C(=O)O)c12)OC(C)(C)CC3	103	-7	5	4	·
COc1ccc(C2CC3(CC(C)(C)NC(=S)N3)Oc3cc(O)cc(C)c32)cc1 (stereo not drawn)	93	18	3	0	10
O=C(c1cc(-c2ccncc2)nc2ccccc12)N1CCN(c2ccccn2)CC1	104	7	4	4	1
CCCN(CCC)CCNC(=O)C1CCN(Cc2nc(-c3ccc(Cl)cc3)oc2C)CC1	100	13	11	96*	45*
CNc1nc(-c2ccc(S(=O)(=O)N3CCCCC3)cc2)cs1	82*	0	-19	0	-2
CCC(CC)C(=O)N1CCN(Cc2nc3ccccc3c(=O)[nH]2)CC1	96	13	-2	0	5
O=C(CSc1nnc(CCCO)n1-c1ccccc1)Nc1nccs1	107	1	10	1	-3
CN1\C(=C/C=C/C=C/C=[N+](C)C)C(C)(C)c2ccccc21	66*	·	2	·	·
O=C(CCN1C(=O)/C(=C/c2cccc(Br)c2)SC1=S)NNC(=O)c1cccnc1	83*	6	7	11	-33
O=C(O)c1cc(N/N=C/c2ccc(-c3ccccc3)cc2)ccc1Cl	115	-2	-6	43*	·
O=C(OCC(=O)C12CC3CC(CC(C3)C1)C2)c1ccccc1O	70*	23	-9	4	23
CCOC(=O)C1CCN(C(=O)CN2C(=O)CSc3ccc(S(=O)(=O)N4CCOCC4)cc32)CC1	?	0	10	4	-3
CCCCNC(=O)/C=C1\Sc2ccccc2NC1=O	104	-2	-4	4	-11
C[C@@H]1CN([C@@H](C)CO)C(=O)CCCn2nncc2CO[C@H]1CN(C)S(=O)(=O)c1ccc(-n2cccn2)cc1	98	·	·	·	·
O=C(/C=C/c1ccccc1[N+](=O)[O-])c1ccccc1Br	100	24	-3	0	-4
Cc1cccc(COc2coc(CN3CCN(C(=O)c4ccco4)CC3)cc2=O)c1	114	6	8	2	5
C=CCNc1nc(-c2cccc(OC)c2O)nc2ccccc12	92*	-12	0	0	13
CC(Nc1cc(C)cc(C)c1)=[N+](C)CCNS(=O)(=O)c1ccc(Cl)cc1	110	-9	3	48*	-14
